Drawing on ChEMBL document CHEMBL2218924, “A broad activity screen in support of a chemogenomic map for kinase signalling research and drug discovery” (Biochem J, 2013), this text covers residual activity for one molecule.

Broadly, the residual activity is the signal under treatment as a percentage of the control signal.

Assay [1] addresses T1, Ephrin type-B receptor 1 (Homo sapiens) (UniProt P54762).
T1 sequence (whole entry): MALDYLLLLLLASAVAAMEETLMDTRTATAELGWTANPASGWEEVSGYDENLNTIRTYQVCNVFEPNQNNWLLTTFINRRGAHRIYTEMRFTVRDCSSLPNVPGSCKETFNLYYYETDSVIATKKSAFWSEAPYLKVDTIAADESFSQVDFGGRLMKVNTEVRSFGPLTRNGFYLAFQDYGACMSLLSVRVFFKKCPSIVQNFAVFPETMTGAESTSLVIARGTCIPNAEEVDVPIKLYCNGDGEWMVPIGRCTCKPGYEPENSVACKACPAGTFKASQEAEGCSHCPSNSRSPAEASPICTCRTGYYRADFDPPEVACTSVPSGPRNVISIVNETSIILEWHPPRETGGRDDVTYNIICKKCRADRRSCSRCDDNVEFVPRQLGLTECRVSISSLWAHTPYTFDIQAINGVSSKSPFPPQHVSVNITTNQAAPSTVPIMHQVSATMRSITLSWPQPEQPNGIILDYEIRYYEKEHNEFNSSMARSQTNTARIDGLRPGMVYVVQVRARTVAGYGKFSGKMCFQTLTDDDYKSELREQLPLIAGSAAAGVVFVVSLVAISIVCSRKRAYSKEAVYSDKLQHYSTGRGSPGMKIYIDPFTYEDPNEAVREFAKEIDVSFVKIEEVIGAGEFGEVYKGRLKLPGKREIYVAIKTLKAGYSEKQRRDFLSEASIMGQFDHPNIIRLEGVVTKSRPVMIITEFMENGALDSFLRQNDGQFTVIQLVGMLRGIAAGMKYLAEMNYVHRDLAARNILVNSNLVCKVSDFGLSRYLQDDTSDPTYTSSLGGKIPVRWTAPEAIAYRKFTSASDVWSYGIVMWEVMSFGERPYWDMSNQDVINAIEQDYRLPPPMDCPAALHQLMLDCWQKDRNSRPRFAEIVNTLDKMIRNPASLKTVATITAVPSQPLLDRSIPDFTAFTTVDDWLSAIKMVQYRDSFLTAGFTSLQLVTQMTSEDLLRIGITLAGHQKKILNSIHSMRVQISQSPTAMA
The following applies: at 10 µM.

Assay [2] addresses T2, Ephrin type-B receptor 2 (Homo sapiens) (UniProt P29323).
T2 sequence (whole entry): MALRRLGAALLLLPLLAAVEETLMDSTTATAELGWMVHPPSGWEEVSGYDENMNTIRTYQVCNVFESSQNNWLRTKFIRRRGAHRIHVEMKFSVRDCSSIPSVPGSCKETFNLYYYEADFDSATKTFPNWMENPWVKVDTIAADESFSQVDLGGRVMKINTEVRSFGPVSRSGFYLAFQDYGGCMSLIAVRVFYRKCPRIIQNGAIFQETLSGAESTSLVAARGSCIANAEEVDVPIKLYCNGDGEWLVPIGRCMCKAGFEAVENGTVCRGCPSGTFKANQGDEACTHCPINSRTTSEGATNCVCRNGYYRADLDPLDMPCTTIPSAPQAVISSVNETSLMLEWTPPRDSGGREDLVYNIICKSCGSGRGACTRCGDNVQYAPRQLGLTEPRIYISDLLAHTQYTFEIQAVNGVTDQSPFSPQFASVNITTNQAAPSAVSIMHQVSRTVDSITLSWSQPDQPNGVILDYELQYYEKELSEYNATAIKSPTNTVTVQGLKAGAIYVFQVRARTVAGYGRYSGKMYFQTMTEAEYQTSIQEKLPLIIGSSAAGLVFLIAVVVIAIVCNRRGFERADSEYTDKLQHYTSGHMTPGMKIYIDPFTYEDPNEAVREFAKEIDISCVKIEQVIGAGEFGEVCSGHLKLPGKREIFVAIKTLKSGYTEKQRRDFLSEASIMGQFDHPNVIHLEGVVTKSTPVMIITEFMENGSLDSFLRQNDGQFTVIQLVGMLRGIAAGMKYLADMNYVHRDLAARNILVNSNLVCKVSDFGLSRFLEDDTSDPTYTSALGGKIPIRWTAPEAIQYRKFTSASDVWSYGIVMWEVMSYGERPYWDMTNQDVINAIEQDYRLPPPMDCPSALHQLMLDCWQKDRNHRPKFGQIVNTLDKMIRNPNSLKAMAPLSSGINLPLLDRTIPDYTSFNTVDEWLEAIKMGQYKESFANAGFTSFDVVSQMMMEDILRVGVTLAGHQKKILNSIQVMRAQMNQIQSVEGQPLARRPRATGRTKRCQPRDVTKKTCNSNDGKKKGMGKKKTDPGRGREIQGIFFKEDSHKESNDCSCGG
The following applies: at 1 µM.

Assay [3] concerns the target T2, Ephrin type-B receptor 2 (Homo sapiens). The following applies: at 10 µM.
In assay [4] the target is T3, Ephrin type-B receptor 3 (Homo sapiens) (UniProt P54753).
T3 sequence (whole entry): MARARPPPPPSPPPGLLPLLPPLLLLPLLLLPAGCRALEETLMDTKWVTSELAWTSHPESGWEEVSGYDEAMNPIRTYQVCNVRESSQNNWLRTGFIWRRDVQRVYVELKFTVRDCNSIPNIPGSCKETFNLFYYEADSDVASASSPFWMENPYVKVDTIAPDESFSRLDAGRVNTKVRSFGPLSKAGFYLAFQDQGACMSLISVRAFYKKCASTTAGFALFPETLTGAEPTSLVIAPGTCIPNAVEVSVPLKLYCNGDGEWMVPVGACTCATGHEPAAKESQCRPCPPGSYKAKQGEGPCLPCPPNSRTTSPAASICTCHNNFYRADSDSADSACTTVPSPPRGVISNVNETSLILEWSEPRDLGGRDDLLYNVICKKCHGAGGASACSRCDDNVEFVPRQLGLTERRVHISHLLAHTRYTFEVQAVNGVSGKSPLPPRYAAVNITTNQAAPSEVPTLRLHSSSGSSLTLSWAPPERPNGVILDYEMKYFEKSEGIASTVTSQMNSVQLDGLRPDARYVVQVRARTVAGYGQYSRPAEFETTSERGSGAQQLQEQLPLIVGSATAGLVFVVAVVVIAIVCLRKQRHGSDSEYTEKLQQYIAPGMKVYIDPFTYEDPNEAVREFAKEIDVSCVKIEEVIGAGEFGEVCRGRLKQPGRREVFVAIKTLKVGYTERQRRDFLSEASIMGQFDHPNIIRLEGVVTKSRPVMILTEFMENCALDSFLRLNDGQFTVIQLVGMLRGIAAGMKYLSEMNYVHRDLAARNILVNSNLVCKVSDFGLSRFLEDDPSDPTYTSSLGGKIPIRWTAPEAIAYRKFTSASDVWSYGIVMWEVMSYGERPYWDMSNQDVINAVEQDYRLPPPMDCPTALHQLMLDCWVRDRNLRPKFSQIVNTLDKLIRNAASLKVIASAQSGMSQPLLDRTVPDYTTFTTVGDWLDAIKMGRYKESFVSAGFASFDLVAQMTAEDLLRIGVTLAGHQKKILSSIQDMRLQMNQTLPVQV
The following applies: at 1 µM.

For assay [5], the target named is T3, Ephrin type-B receptor 3 (Homo sapiens). The following applies: at 10 µM.
For assay [6], the target named is T4, Ephrin type-B receptor 4 (Homo sapiens) (UniProt P54760).
T4 sequence (whole entry): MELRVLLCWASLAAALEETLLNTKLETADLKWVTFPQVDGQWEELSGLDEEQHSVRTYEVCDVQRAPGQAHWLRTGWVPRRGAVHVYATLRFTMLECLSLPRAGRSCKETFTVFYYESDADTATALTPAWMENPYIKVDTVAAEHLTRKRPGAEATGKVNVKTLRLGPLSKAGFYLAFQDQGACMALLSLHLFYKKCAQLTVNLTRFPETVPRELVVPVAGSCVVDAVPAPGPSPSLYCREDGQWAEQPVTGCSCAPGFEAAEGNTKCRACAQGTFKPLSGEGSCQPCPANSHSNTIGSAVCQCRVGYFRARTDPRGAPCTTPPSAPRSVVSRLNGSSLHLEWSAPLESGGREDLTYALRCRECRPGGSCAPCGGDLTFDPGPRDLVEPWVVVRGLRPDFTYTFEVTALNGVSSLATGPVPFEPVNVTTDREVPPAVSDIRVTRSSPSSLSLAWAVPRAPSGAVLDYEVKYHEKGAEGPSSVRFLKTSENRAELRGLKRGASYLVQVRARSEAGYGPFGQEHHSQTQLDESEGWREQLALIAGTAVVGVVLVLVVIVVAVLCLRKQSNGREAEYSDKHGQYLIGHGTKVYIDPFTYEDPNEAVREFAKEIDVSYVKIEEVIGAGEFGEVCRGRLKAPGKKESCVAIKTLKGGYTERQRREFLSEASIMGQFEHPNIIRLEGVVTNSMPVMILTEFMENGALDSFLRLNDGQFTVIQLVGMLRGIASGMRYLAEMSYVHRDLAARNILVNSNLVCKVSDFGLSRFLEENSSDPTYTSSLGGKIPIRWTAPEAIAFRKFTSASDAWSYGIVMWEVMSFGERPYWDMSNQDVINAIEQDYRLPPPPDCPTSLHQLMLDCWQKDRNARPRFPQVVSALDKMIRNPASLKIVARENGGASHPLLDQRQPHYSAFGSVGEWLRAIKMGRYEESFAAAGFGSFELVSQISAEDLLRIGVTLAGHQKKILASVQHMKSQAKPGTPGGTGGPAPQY
The note with it: at 1 µM.

In assay [7] the target is T4, Ephrin type-B receptor 4 (Homo sapiens). The note with it: at 10 µM.
Assay [8] has as its target Receptor tyrosine-protein kinase erbB-4 (Homo sapiens) (UniProt Q15303). The following applies: at 1 µM.
Assay [9] shares this target. The following applies: at 10 µM.
Assay [10] addresses Focal adhesion kinase 1 (Homo sapiens) (UniProt Q05397). The note with it: at 1 µM.

Chain of Receptor tyrosine-protein kinase erbB-4 (Homo sapiens) (Q15303 whole entry): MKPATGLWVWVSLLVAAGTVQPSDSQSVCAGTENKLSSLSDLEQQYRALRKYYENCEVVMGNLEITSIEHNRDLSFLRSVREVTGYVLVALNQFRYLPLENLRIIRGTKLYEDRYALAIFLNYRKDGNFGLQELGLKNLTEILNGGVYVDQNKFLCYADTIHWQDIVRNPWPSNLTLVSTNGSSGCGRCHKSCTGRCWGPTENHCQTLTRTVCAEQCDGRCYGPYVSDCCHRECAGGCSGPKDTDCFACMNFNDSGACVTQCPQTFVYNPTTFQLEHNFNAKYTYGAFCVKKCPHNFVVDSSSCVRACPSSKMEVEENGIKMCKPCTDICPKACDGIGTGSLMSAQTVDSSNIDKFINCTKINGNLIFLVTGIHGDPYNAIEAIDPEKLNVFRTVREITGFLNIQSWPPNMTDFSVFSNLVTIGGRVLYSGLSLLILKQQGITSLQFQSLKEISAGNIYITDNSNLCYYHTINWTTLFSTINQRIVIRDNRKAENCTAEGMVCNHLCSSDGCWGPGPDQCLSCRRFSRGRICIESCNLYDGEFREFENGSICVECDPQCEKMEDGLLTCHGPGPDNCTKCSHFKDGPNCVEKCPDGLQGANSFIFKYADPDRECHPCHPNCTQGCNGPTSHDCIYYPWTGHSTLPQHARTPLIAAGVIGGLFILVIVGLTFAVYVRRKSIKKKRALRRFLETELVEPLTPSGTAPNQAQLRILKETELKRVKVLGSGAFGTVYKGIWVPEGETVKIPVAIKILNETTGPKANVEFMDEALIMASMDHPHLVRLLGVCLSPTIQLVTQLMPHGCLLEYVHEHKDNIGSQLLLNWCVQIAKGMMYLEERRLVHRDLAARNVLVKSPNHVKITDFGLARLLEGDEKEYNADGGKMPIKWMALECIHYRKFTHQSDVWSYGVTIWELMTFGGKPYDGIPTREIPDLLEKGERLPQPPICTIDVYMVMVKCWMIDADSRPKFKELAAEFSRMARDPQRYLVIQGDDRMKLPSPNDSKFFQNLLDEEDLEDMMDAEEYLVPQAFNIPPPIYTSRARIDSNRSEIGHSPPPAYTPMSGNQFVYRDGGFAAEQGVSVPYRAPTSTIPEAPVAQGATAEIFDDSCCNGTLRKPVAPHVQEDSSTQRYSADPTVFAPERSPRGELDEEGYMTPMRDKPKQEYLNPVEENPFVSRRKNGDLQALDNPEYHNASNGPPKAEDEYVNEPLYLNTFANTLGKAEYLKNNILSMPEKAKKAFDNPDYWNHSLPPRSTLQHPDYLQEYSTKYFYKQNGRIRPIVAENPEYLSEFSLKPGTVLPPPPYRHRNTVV
Chain of Focal adhesion kinase 1 (Homo sapiens) (Q05397 2-1052 limits assumed): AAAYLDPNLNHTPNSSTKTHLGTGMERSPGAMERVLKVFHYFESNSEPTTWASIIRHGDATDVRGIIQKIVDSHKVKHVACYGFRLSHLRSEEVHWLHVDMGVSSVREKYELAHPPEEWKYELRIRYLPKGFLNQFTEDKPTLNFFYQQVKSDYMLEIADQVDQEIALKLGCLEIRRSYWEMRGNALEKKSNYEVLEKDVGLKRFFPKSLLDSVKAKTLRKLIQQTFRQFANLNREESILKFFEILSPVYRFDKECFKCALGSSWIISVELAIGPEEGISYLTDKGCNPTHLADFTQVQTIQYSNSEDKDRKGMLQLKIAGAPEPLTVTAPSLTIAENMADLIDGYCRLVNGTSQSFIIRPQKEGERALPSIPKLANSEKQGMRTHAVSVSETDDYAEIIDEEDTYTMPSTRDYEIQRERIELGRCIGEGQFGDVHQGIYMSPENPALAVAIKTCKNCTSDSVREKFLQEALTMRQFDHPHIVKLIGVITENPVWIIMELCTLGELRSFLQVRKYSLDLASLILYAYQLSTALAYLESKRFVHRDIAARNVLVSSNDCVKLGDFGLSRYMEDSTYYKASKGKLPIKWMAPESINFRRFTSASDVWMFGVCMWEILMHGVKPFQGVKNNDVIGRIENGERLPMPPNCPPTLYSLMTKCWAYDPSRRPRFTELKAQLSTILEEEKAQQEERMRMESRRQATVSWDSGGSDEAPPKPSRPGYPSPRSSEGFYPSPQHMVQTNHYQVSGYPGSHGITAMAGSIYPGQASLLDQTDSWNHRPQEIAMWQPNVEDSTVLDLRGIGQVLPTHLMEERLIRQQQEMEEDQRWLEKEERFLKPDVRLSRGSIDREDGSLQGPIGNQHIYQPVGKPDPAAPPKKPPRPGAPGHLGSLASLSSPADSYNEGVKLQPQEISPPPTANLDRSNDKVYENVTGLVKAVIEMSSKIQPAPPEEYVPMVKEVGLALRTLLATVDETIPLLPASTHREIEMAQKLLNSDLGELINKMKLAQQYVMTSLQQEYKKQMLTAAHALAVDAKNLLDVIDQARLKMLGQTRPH

For the molecule `Oc1n[nH]c2nnc(-c3c(-c4ccccc4)nn4ccccc34)cc12`, the residual activity in assay [1] is 83%; in assay [2] it was 123%; in assay [3] it was 128%; in [4], 109% (inactive); in assay [5], 103%; in assay [6] it was 86%. The residual activity in assay [7] was found to be 80%; in [8] it was 92%; in assay [9], 75%; in assay [10], 98%.
